Among the test systems are SR leukemia; RPMI-8226 leukemia; OVCAR-8 ovarian; OVCAR-5 ovarian; OVCAR-4 ovarian; SK-OV-3 ovarian; IGROV1 ovarian; OVCAR-3 ovarian; HS 578T breast; NCI/ADR-RES ovarian; T-47D breast; BT-549 breast; MDA-MB-435 melanoma; SW-620 colon; MCF7 breast; HCT-116 colon; HCC-2998 colon; KM12 colon.
Holding throughout (test): NCI-60 one-dose screen, 48 h (100 = growth as untreated, 0 = no growth, -100 = all killed)
Settings in all cases: 10 µM unless noted

Here are results for eight molecules from PubChem BioAssay (NCI).

About 83,000 compounds went through this panel and 20% of them were active in at least one assay; those are over-represented in the sample as a whole.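 Compound tested at a single concentration for 48 hours in 96-well plates; a percent growth value below 10 was scored as active.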 Unmarked numbers belong to inactive results. Active and inactive are the calls of the source.

`CS(=O)(=O)Nc1cc(-c2ccc3ncc(C#N)c(NCc4ccccc4O)c3c2)cnc1Cl`: the growth with SR leukemia is 6.89% (active); with RPMI-8226 leukemia, -21% (active); in the test on OVCAR-8 ovarian, 8.27% (active); in the test with OVCAR-5 ovarian it was 21.7%; with OVCAR-4 ovarian, 14.1%; with SK-OV-3 ovarian, -5.88% (active). For the same molecule, the growth in the test with IGROV1 ovarian was -41.8% (active); in the test with OVCAR-3 ovarian, 3.31% (active); in the test with HS 578T breast it was -17.9% (active); in the test on NCI/ADR-RES ovarian, 42.4%; in the test on T-47D breast, 13%; with BT-549 breast, -10% (active). The growth in the test with MDA-MB-435 melanoma is 5.99% (active); in the test with SW-620 colon, 9.16% (active); in the test with MCF7 breast it was 1.5% (active); with HCT-116 colon it was 2.58% (active); in the test with HCC-2998 colon it was -1.75% (active); in the test with KM12 colon, 10%.
As for `N#Cc1cccc(/C(N)=N/C(N)=N/c2nc3ccccc3s2)c1`, the growth in the test with SR leukemia is 26.2%; with RPMI-8226 leukemia, 8.74% (active); with OVCAR-8 ovarian it was 35%; in the test with OVCAR-5 ovarian it was 62.3%; with OVCAR-4 ovarian, 91.7%; with SK-OV-3 ovarian it was 41.6%. In addition, the growth is 36.6% with IGROV1 ovarian; 20.6% in the test with OVCAR-3 ovarian; 23% in the test with HS 578T breast; 14.3% in the test on NCI/ADR-RES ovarian; 34.1% in the test with T-47D breast; 49.3% in the test on BT-549 breast. Also, the growth with MDA-MB-435 melanoma is -39% (active); with SW-620 colon, 22.9%; in the test on MCF7 breast, 23.1%; in the test with HCT-116 colon it was 24%; with HCC-2998 colon it was 55.7%; with KM12 colon, 24.6%.
Regarding `CCn1c(SCC(=O)Nc2cccc(C(=O)/C=C/c3ccc(Br)cc3)c2)nc2ccccc2c1=O`, the growth in the test on SR leukemia is 74.3%; in the test on RPMI-8226 leukemia, 5.53% (active); with OVCAR-8 ovarian it was 96.4%; in the test on OVCAR-5 ovarian, 95.8%; with OVCAR-4 ovarian, 93%; with SK-OV-3 ovarian, 106%. The growth in the test with IGROV1 ovarian was 86.8%; in the test with OVCAR-3 ovarian, 90.7%; with HS 578T breast it was 98.3%; with NCI/ADR-RES ovarian it was 89.6%; in the test with T-47D breast, 90.7%; in the test with BT-549 breast, 85.7%. Further, the growth with MDA-MB-435 melanoma was 99.2%; in the test with SW-620 colon it was 80.9%; in the test on MCF7 breast, 21.5%; with HCT-116 colon, 28.4%; in the test on HCC-2998 colon, 95.3%; with KM12 colon it was 96.5%.
For the molecule `O=C(CNc1nc(-c2cccc([N+](=O)[O-])c2)cs1)Nc1cccc([N+](=O)[O-])c1`, the growth was 2.66% (active) in the test on SR leukemia; -18.8% (active) with RPMI-8226 leukemia; -3.29% (active) in the test with OVCAR-8 ovarian; -12.9% (active) in the test with OVCAR-5 ovarian; 5.36% (active) with OVCAR-4 ovarian; -23.9% (active) with SK-OV-3 ovarian. Besides, the growth with IGROV1 ovarian is -28.3% (active); in the test on OVCAR-3 ovarian, 5.33% (active); with HS 578T breast, -11.8% (active); with NCI/ADR-RES ovarian it was -11.4% (active); with T-47D breast, -5.2% (active); in the test with BT-549 breast, 15.2%. The growth in the test with MDA-MB-435 melanoma is -15.5% (active); in the test with SW-620 colon, 1.81% (active); in the test on MCF7 breast, -1.07% (active); in the test on HCT-116 colon it was -8.55% (active); in the test on HCC-2998 colon, -55.9% (active); in the test on KM12 colon it was 4.12% (active).
On to `C#CCC#CCN1CCC[C@H]1C(=O)NCC(=O)OC`, for which the growth with SR leukemia is 118%; in the test on RPMI-8226 leukemia it was 113%; with OVCAR-8 ovarian, 99.1%; in the test on OVCAR-5 ovarian it was 107%; in the test with OVCAR-4 ovarian, 97.3%; in the test on SK-OV-3 ovarian, 101%. Also, the growth in the test with IGROV1 ovarian is 104%; in the test on OVCAR-3 ovarian it was 114%; in the test with HS 578T breast it was 117%; in the test with NCI/ADR-RES ovarian, 96%; in the test with T-47D breast, 94.8%; with BT-549 breast, -91.5% (active). For the same molecule, the growth in the test on MDA-MB-435 melanoma is 105%; in the test with SW-620 colon it was 113%; in the test on MCF7 breast, 99.4%; in the test with HCT-116 colon it was 104%; with HCC-2998 colon, 106%; in the test with KM12 colon it was 103%.
In the case of `CS(=O)(=O)Nc1cc(-c2ccc3ncc(C#N)c(NCc4cccc(F)c4)c3c2)cnc1Cl`, the growth with SR leukemia is 2.9% (active); in the test with RPMI-8226 leukemia, -24.2% (active); in the test on OVCAR-8 ovarian, 7.95% (active); with OVCAR-5 ovarian, 16.4%; with OVCAR-4 ovarian it was 11.3%; in the test with SK-OV-3 ovarian, -18.2% (active). In addition, the growth in the test with IGROV1 ovarian was -42.5% (active); in the test on OVCAR-3 ovarian, 2.49% (active); in the test on HS 578T breast it was -24.8% (active); with NCI/ADR-RES ovarian it was 23.4%; in the test with T-47D breast it was 0.599% (active); in the test on BT-549 breast it was -17.4% (active). Further, the growth in the test with MDA-MB-435 melanoma was 5.21% (active); with SW-620 colon, 6.55% (active); in the test on MCF7 breast, 0.85% (active); with HCT-116 colon, 4.35% (active); in the test with HCC-2998 colon, -25.1% (active); with KM12 colon, 6.28% (active).
As for `COc1ccc(-c2nc3cccc(O)c3c(=O)n2Cc2ccccc2)cc1COc1ccc(NC(C)=O)cc1`, the growth was 27.5% [3 µM] in the test on SR leukemia; 44.5% [3 µM] in the test on RPMI-8226 leukemia; 49.3% [3 µM] with OVCAR-8 ovarian; 64.2% [3 µM] in the test on OVCAR-5 ovarian; 83% [3 µM] in the test with OVCAR-4 ovarian; 67.2% [3 µM] in the test on SK-OV-3 ovarian. Besides, the growth with IGROV1 ovarian was 41.6% [3 µM]; in the test on OVCAR-3 ovarian, 66.9% [3 µM]; in the test on HS 578T breast, 63.8% [3 µM]; in the test on NCI/ADR-RES ovarian, 51.1% [3 µM]; with T-47D breast, 76.5% [3 µM]; with BT-549 breast it was 55.4% [3 µM]. The growth is 59.7% [3 µM] in the test on MDA-MB-435 melanoma; 27.9% [3 µM] in the test on SW-620 colon; 37.1% [3 µM] in the test with MCF7 breast; 22.1% [3 µM] in the test on HCT-116 colon; 67.8% [3 µM] in the test on HCC-2998 colon; 39.8% [3 µM] in the test on KM12 colon.
Consider `COc1ccccc1NC1=C(Cl)C(=O)c2nc(C)ccc2C1=O`, for which the growth in the test with SR leukemia is -27.9% (active); with RPMI-8226 leukemia, -30.4% (active); in the test on OVCAR-8 ovarian, 9.87% (active); with OVCAR-5 ovarian it was 78.9%; in the test with OVCAR-4 ovarian it was -98.2% (active); in the test with SK-OV-3 ovarian, 88.3%. The growth is -83.5% (active) in the test with IGROV1 ovarian; -85.9% (active) with OVCAR-3 ovarian; 72.1% in the test with HS 578T breast; 7.08% (active) with NCI/ADR-RES ovarian; -44.7% (active) with T-47D breast; 83.5% with BT-549 breast. The growth was -86% (active) in the test with MDA-MB-435 melanoma; -63.1% (active) with SW-620 colon; -60.4% (active) with MCF7 breast; -80.6% (active) in the test on HCT-116 colon; 58.9% in the test with HCC-2998 colon; 69.4% with KM12 colon.
